Source: PubChem BioAssay
“And” between values parts separate entries of the source, which are not always exact repeats. Equal entries are not always repeated. Results filed as inconclusive are left out. The source made the active and inactive calls.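 The calls were made as follows, unless noted: active = normalized viability below 100% at a tested concentration; inactive = the rest.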

Tests used:
[1] = growth inhibition of DIPG glioma cells, dose response, cell-based, SU-DIPG-XVII, MIPE5.0, CellTiter-Glo, qHTS (AID 1347060; cut-off not given, nearly all actives have AC50 up to about 26 µM;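 as to AC50: cells exposed to compound for 48 hours before viability readout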); details: SU-DIPG-XVII viability, CellTiter-Glo ATP luminescence
[2] = growth inhibition of DIPG glioma cells, dose response, cell-based, SU-DIPG-XIII, MIPE4.0, CellTiter-Glo, qHTS (AID 1347061; cut-off not given, nearly all actives have AC50 up to about 37 µM;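 also: cells exposed to compound for 48 hours before readout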); details: SU-DIPG-XIII viability, CellTiter-Glo ATP luminescence
[3] = growth inhibition of DIPG glioma cells, dose response, cell-based, JHH-DIPG-1, MIPE4.0, CellTiter-Glo, qHTS (AID 1347062; cut-off not given, nearly all actives have AC50 up to about 27 µM;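 as to AC50: cells exposed to compound for two days before readout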); details: JHH-DIPG-1 viability, CellTiter-Glo ATP luminescence
[4] = growth inhibition of DIPG glioma cells, dose response, cell-based, SU-DIPG-IV, MIPE4.0, CellTiter-Glo, qHTS (AID 1347063; cut-off not given, nearly all actives have AC50 up to about 30 µM;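 also: compound exposure lasted 48 hours before the viability readout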); details: SU-DIPG-IV viability, CellTiter-Glo ATP luminescence
[5] = growth inhibition of DIPG glioma cells, dose response, cell-based, SU-DIPG-XIII, MIPE5.0, CellTiter-Glo, qHTS (AID 1347064; cut-off not given, nearly all actives have AC50 up to about 23 µM;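 as to AC50: cells exposed to compound for 48 hours before the viability read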); details: SU-DIPG-XIII viability, CellTiter-Glo ATP luminescence
[6] = viability loss in pontine glioma line – cell-based, SU-DIPG-XXV, MIPE5.0, CellTiter-Glo, qHTS, dose response (AID 1347065; cut-off not given, nearly all actives have AC50 up to about 26 µM;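 also: cells exposed to compound for 48 hours before ATP readout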); details: CellTiter-Glo ATP luminescence
[7] = SU-DIPG-VI glioma cell viability, MIPE4.0 library, CellTiter-Glo luminescence, qHTS (AID 1347066; cut-off not given, nearly all actives have AC50 up to about 30 µM;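 also: cells exposed to compound for 48 hours before readout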); details: CellTiter-Glo ATP luminescence
[8] = JHH-DIPG-1 glioma cell viability, MIPE5.0 library, CellTiter-Glo luminescence, qHTS (AID 1347067; cut-off not given, nearly all actives have AC50 up to about 26 µM;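 also: cells exposed to compound for 48 hours before readout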); details: JHH-DIPG-1 glioma viability, CellTiter-Glo ATP luminescence
[9] = sensitizers of A549 cells to miR-34 induction, primary screen, imaging, A549 dox-inducible miR-34, nuclei and caspase counts (AID 1347080;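 active = compounds whose cell count with miR-34 switched on is under 0.7 times the count with it off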); details: A549 miR-34 inducible, Hoechst nuclei count, 48 h
[10] = modifiers of HSF1 nuclear foci, imaging, Selleck Cancer Library (AID 1347162; in the data active = plate-normalised HSF1 focus index below about 0.46); details: human cells, at 10 µM; SSMD: measured here: HSF1 foci SSMD mean; cell count: measured here: cell number; plate-normalised HSF1 focus index: stronger effect = lower value
[11] = survival rescue of mitochondrial mutant cells in low glucose, primary screen, MELAS cybrids, Rieske KO mouse fibroblasts, CellTiter-Glo (AID 1508586;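 active = mean z-score across replicates of 1.96 or higher in either the MELAS or the Rieske mutant cell line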;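 also: z relative to plate mean and SD of compound and empty wells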)
[12] = ovarian cancer cell viability with rucaparib, profiling panel, oncology-focused library, rucaparib conditional (AID 1508598); details: patient-derived ovarian cancer cells, CellTiter-Glo viability, 144 h, stronger effect = lower value
[13] = SU-DIPG-XXV glioma cell viability, MIPE5.0 library, qHTS (AID 1347068; cut-off not given, nearly all actives have IC50 up to about 30 µM;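 as to IC50: cells exposed to compound for 48 hours before viability readout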)
[14] = stronger effect = lower value, cell number ratio, induced over uninduced
[15] = measured here: relative caspase fold change +Dox/-Dox
[16] = measured here: total cells with miR-34 induction, stronger effect = lower value
[17] = measured here: total cells without miR-34 induction
[18] = MELAS cybrid survival, CellTiter-Glo 48 h, stronger effect = higher value
[19] = Rieske KO mouse fibroblast survival, CellTiter-Glo 72 h

CCCCCCCCc1ccc(CCC(N)(CO)CO)cc1
-8.05: SSMD [10]
active: AC50 [1] 10.5 µM | AC50 [2] 23.5 µM | AC50 [3] 9.35 µM | AC50 [4] 3.72 µM | AC50 [5] 18.6 µM | AC50 [6] 10.5 µM | AC50 [7] 23.5 µM | AC50 [8] 10.5 µM | viability ([12]; at 0.00122 µM, OCI-P5x cells, with rucaparib 20 µM, 100% = cells with rucaparib alone) 89.4% | viability ([12]; at 0.00122 µM, OCI-P5x cells, without rucaparib) 98% | viability ([12]; at 0.00488 µM, OCI-P5x cells, with rucaparib 20 µM, 100% = cells with rucaparib alone) 93.5% | viability ([12]; at 0.0195 µM, OCI-P5x cells, with rucaparib 20 µM, 100% = cells with rucaparib alone) 92.4% | viability ([12]; at 0.0781 µM, OCI-P5x cells, with rucaparib 20 µM, 100% = cells with rucaparib alone) 88.8% | viability ([12]; at 0.0781 µM, OCI-P5x cells, without rucaparib) 53.5% | viability ([12]; at 1.25 µM, OCI-P5x cells, with rucaparib 20 µM, 100% = cells with rucaparib alone) 64% | viability ([12]; at 1.25 µM, OCI-P5x cells, without rucaparib) 50.7% | viability ([12]; at 5 µM, OCI-C5x cells, with rucaparib 10 µM, 100% = cells with rucaparib alone) 90.1% | viability ([12]; at 5 µM, OCI-P5x cells, with rucaparib 20 µM, 100% = cells with rucaparib alone) 26% | viability ([12]; at 5 µM, OCI-P5x cells, without rucaparib) 0.383%
0.756 and 0.682: fold change [9, 15]
5720 and 8490: cell count [9, 17]
inactive: fold change [9, 14] 0.951 and 0.892 | plate-normalised HSF1 focus index [10] 0.589 | z-score [11, 18] -0.312 | viability ([12]; at 0.000305 µM, OCI-C5x cells, with rucaparib 10 µM, 100% = cells with rucaparib alone) 106% | viability ([12]; at 0.000305 µM, OCI-C5x cells, without rucaparib) 117% | viability ([12]; at 0.000305 µM, OCI-P5x cells, with rucaparib 20 µM, 100% = cells with rucaparib alone) 107% | viability ([12]; at 0.000305 µM, OCI-P5x cells, without rucaparib) 111% | viability ([12]; at 0.00122 µM, OCI-C5x cells, with rucaparib 10 µM, 100% = cells with rucaparib alone) 110% | viability ([12]; at 0.00122 µM, OCI-C5x cells, without rucaparib) 112% | viability ([12]; at 0.00488 µM, OCI-C5x cells, with rucaparib 10 µM, 100% = cells with rucaparib alone) 101% | viability ([12]; at 0.00488 µM, OCI-C5x cells, without rucaparib) 122% | viability ([12]; at 0.00488 µM, OCI-P5x cells, without rucaparib) 103% | viability ([12]; at 0.0195 µM, OCI-C5x cells, with rucaparib 10 µM, 100% = cells with rucaparib alone) 111% | viability ([12]; at 0.0195 µM, OCI-C5x cells, without rucaparib) 120% | viability ([12]; at 0.0195 µM, OCI-P5x cells, without rucaparib) 106% | viability ([12]; at 0.0781 µM, OCI-C5x cells, with rucaparib 10 µM, 100% = cells with rucaparib alone) 102% | viability ([12]; at 0.0781 µM, OCI-C5x cells, without rucaparib) 106% | viability ([12]; at 0.313 µM, OCI-C5x cells, with rucaparib 10 µM, 100% = cells with rucaparib alone) 112% | viability ([12]; at 0.313 µM, OCI-C5x cells, without rucaparib) 108% | viability ([12]; at 0.313 µM, OCI-P5x cells, with rucaparib 20 µM, 100% = cells with rucaparib alone) 108% | viability ([12]; at 0.313 µM, OCI-P5x cells, without rucaparib) 113% | viability ([12]; at 1.25 µM, OCI-C5x cells, with rucaparib 10 µM, 100% = cells with rucaparib alone) 103% | viability ([12]; at 1.25 µM, OCI-C5x cells, without rucaparib) 121% | viability ([12]; at 5 µM, OCI-C5x cells, without rucaparib) 129%
5440 and 7580: cell count [9, 16]
-0.433: z-score [11, 19]
3980: cell count [10]

c1cncc(CN2CCC(n3ncc4c(N5CCOCC5)nc(-c5ccc6[nH]ccc6c5)nc43)CC2)c1
3130: cell count [9, 17]
2980: cell count [9, 16]
-1.65: z-score [11, 19]
inactive: outcome [13] | fold change [9, 14] 0.951
0.489: fold change [9, 15]
active: AC50 [1] 7.42 µM | AC50 [2] 8.33 µM | AC50 [3] 14.8 µM | AC50 [4] 2.09 µM | AC50 [5] 16.6 µM | AC50 [6] 5.25 µM | AC50 [8] 20.9 µM | z-score [11, 18] 4.98

Cc1ccc(-c2ncn(-c3ccc(Nc4nccc(-c5cccc(N6CCOCC6)c5)n4)cc3)n2)cn1
active: AC50 [1] 2.35 µM | AC50 [2] 0.0833 µM | AC50 [3] 0.0935 µM | AC50 [4] 0.118 µM | AC50 [5] 2.63 µM | AC50 [6] 2.95 µM | AC50 [8] 2.63 µM | IC50 [13] 16.6 µM

COc1ccc(C2(C#N)CCC(C(=O)O)CC2)cc1OC1CCCC1 (centres undefined)
0.847: fold change [9, 15]
0.0886: z-score [11, 19]
7550: cell count [9, 16]
inactive: outcome [1] | outcome [2] | outcome [3] | outcome [4] | outcome [5] | outcome [6] | outcome [7] | fold change [9, 14] 0.931 | z-score [11, 18] -0.364
8110: cell count [9, 17]
